# From ChEMBL document CHEMBL3988442, “University of Dundee, Small-Polar-MMV Screening Library” (2021)
# Screen size: about 66,000 compounds; about 960 (1.5%) showed an effect of 50% or more. The list comes from a sample in which strong results are over-represented; it also holds similar structures and randomly drawn compounds.
# System: Trypanosoma brucei
# Experiment: Trypanosoma brucei 72 hour study
# Assay type: functional, organism-based
# Set-up: scale not given: in the data most compounds retested in dose-response had high values
compound,measurement,setting,value
CCCc1nc2c(c(C)c(C)n2Cc2ccccn2)c(N)c1CC,Percent Effect,"30.3 µM, […]",99.32%
CCCc1nc2c(c(C)c(C)n2Cc2ccncc2)c(N)c1CC,Percent Effect,"30.3 µM, […]",11.66%
CCCc1nc2c(c(C)c(C)n2Cc2cccnc2)c(N)c1CC,Percent Effect,"30.3 µM, […]",26.57%
COc1cccc(-c2noc(C3CCN(Cc4ccc(C)cc4)C3)n2)c1.Cl (configuration not stated),Percent Effect,"30.3 µM, […]",4.598%
Cc1nc(=O)c2ccccc2n1C1=CCN(CC(=O)N2CCCC2)CC1,Percent Effect,"30.3 µM, […]",9.131%
COc1cc(C(=O)N2CCCS2(=O)=O)cc(Cl)c1OC,Percent Effect,"30 µM, 30.03 µM",-12.01%
CCN1CCC2(CC1)OCCN2C(=O)c1ccc(OC)c(Cl)c1.Cl,Percent Effect,"30 µM, 30.03 µM",50.46%
COc1ccc(C(=O)N2C[C@@H](CN3CCCCC3)[C@@H](CO)C2)cc1Cl,Percent Effect,"30 µM, 30.03 µM",22.63%
CCN1CCC2(CC1)OCCN2C(=O)c1cc(Cl)c(OC)c(Cl)c1.Cl,Percent Effect,"30 µM, 30.03 µM",89.37%
CCCOc1c(Cl)cc(C(=O)N2CCOC23CCN(C)CC3)cc1Cl,Percent Effect,"30 µM, 30.03 µM",-15.42%
COCC1CC2(CCN(C(=O)c3ccc(OC)c(Cl)c3)CC2)CO1 (configuration not stated),Percent Effect,"30 µM, 30.03 µM",-6.719%
COc1ccc(-c2cc3nn(CC(=O)NC(C)C)c(=O)n3c(C)n2)cc1,Percent Effect,"30 µM, 30.03 µM",-13.21%
Cc1cc(C)cc(CN2CCN(Cc3cccc(CCN)c3)CC2=O)c1,Percent Effect,"30 µM, 30.03 µM",35.33%
CCc1cc(CN2C[C@H]3CC[C@@H]2CN(C2Cc4ccccc4C2)C3)on1,Percent Effect,"30 µM, 30.03 µM",10.13%
Cc1nnc(CN2CCCC2c2ccsc2)o1 (configuration not stated),Percent Effect,"30.3 µM, […]",-40.61%
Cc1nnc(CN2CCCC2c2ccc(Cl)c(Cl)c2)o1 (configuration not stated),Percent Effect,"30.3 µM, […]",3.085%
Cc1nnc(CN2CCCC2c2ccc(C(C)(C)C)cc2)o1 (configuration not stated),Percent Effect,"30.3 µM, […]",86.15%
Cc1ccc(CN(CCCn2ccnc2)Cc2cc(F)ccc2F)s1.O=C(O)CC(O)(CC(=O)O)C(=O)O,Percent Effect,"30.3 µM, […]",-12.95%
Cc1ccccc1-n1cnnc1SCC1CCCCO1 (configuration not stated),Percent Effect,"30 µM, 30.03 µM",69.07%
Cc1ccccc1-n1cnnc1SCCOCC1CCCO1 (configuration not stated),Percent Effect,"30 µM, 30.03 µM",-22.78%
Cc1ccccc1-n1cnnc1SCC(=O)NCC1CCCO1 (configuration not stated),Percent Effect,"30 µM, 30.03 µM",-21.19%
O=C(CCc1cccs1)N1CCCC(n2ccnc2)C1 (configuration not stated),Percent Effect,10 µM,-23.55%
same,Percent Effect,"30.3 µM, […]",37.83%
Cc1cc(NC(=O)NC2CCN(C(C)C)CC2)c2ncccc2c1,Percent Effect,"30 µM, 30.03 µM",56.47%
Cc1cc(NC(=O)N2CCCC2C(C)(C)O)c2ncccc2c1 (configuration not stated),Percent Effect,"30 µM, 30.03 µM",-36.24%
Cc1cc(NC(=O)N2CCCC2C(=O)NC2CC2)c2ncccc2c1 (configuration not stated),Percent Effect,"30 µM, 30.03 µM",-28.65%
Cl.c1cn(-c2cncc(C3CCNCC3)n2)cn1,Percent Effect,"30.3 µM, […]",-40.04%
CN(C)C(=O)CN1CCC2(COCc3cnc(-c4cccnc4)nc32)C1.O=C(O)C(F)(F)F.O=C(O)C(F)(F)F (configuration not stated),Percent Effect,"30.3 µM, […]",-72.36%
CN(C)C(=O)c1n[nH]c2c1CN(CC1CCCCC1)C2.O=C(O)C(F)(F)F.O=C(O)C(F)(F)F,Percent Effect,"30.3 µM, […]",-36.34%
N#Cc1c(Cl)nsc1N1CCN(CC2CC2)CC1,Percent Effect,"30.3 µM, […]",-23.59%
N#Cc1c(Cl)nsc1N1CCN(CC2CCCCC2)CC1,Percent Effect,"30.3 µM, […]",100.2%
CC(C)(C)CCN1CCN(c2snc(Cl)c2C#N)CC1,Percent Effect,"30.3 µM, […]",100.4%
CC(=O)N1CCN(C(=O)CCNc2snc(Cl)c2C#N)CC1,Percent Effect,"30 µM, 30.03 µM",-13.74%
CC(=O)N1CCN(CCNc2snc(Cl)c2C#N)CC1,Percent Effect,"30 µM, 30.03 µM",1.028%
N#Cc1c(Cl)nsc1NCc1ccc(N2CCC(CO)CC2)cc1,Percent Effect,"30 µM, 30.03 µM",-28.26%
CC(C)COCC1CN(C(=O)c2cscn2)Cc2ncn(C)c21.O=C(O)C(F)(F)F (configuration not stated),Percent Effect,"30.3 µM, […]",-83.42%
CN(C)CCOCc1cncc2c1CCN(Cc1ccccn1)C2.O=C(O)C(F)(F)F.O=C(O)C(F)(F)F.O=C(O)C(F)(F)F,Percent Effect,"30.3 µM, […]",-28.23%
Cc1nc(CN2CC[C@H]3[C@@H]2CCC(=O)N3c2cnn(C)c2)cs1.O=C(O)C(F)(F)F,Percent Effect,"30.3 µM, […]",-10.95%
Cc1ccc(CN(CCCn2ccnc2)Cc2c[nH]nc2C(C)(C)C)s1.O=C(O)CC(O)(CC(=O)O)C(=O)O,Percent Effect,"30.3 µM, […]",-172%
Cc1ccc(C(NC(=O)C2CC2)c2cccc(S(C)(=O)=O)c2)cc1 (configuration not stated),Percent Effect,"30 µM, 30.03 µM",-25.5%
CN(C)CC(C)(O)CNC(=O)Nc1sc2ccccc2c1Cl (configuration not stated),Percent Effect,"30.3 µM, […]",103.3%
CS(=O)(=O)CCNC(=O)Nc1sc2ccccc2c1Cl,Percent Effect,"30.3 µM, […]",-157.9%
CN(C)C(=O)CCNC(=O)Nc1sc2ccccc2c1Cl,Percent Effect,"30.3 µM, […]",-534.4%
Cn1nc(COCC2CC2)c2c1CCN(Cc1cccs1)C2.O=C(O)C(F)(F)F,Percent Effect,"30.3 µM, […]",-72.61%
O=C(O)C(F)(F)F.c1cncc(N2CCCn3nnc(COCC4CC4)c3C2)c1,Percent Effect,"30.3 µM, […]",-2.195%
CN(C)CCN1C(=O)CCCC12CCCN(C(=O)c1cc[nH]n1)C2.O=C(O)C(F)(F)F (configuration not stated),Percent Effect,"30.3 µM, […]",-2.017%
CCOc1ncccc1CNC(=O)NC(C)Cn1cccn1 (configuration not stated),Percent Effect,10 µM,-0.2891%
same,Percent Effect,"30.3 µM, […]",0.8601%
Cc1cc(C)n(C2CCCN(C(=O)c3cccc(F)c3F)C2)n1 (configuration not stated),Percent Effect,"30 µM, 30.03 µM",-91.58%
Cc1nc(C)n(C2CCCN(C(=O)c3ccc(F)cc3F)C2)n1 (configuration not stated),Percent Effect,"30 µM, 30.03 µM",1.062%
Cc1cc(C)n(C2CCCN(C(=O)c3ccc(F)cc3F)C2)n1 (configuration not stated),Percent Effect,"30 µM, 30.03 µM",59.51%
Cn1cc(N2C(=O)CC[C@@H]3[C@H]2CCN3CC2CCOCC2)cn1.O=C(O)C(F)(F)F,Percent Effect,"30.3 µM, […]",-7.648%
CC(=O)N1CCC2(CCN(Cc3ccccn3)C2=O)C1.O=C(O)C(F)(F)F (configuration not stated),Percent Effect,"30 µM, 30.03 µM",1.584%
Clc1cccc(N2CCC(NCc3cc[nH]n3)C2)c1 (configuration not stated),Percent Effect,"30 µM, 30.03 µM",15.76%
Clc1cc(Cl)cc(CN2CCC(NCc3cc[nH]n3)CC2)c1,Percent Effect,"30.3 µM, […]",90.13%
Clc1cc(Cl)cc(CN2CCC(NCc3ncc[nH]3)CC2)c1,Percent Effect,"30.3 µM, […]",-65.03%
Cc1ccc(CN2CCc3ncc(CNC(=O)C4CCC4)n3CC2)o1.O=C(O)C(F)(F)F,Percent Effect,"30.3 µM, […]",-36.54%
CCC(C)(C)n1nnnc1C(c1cccs1)N1CCc2ccccc21 (configuration not stated),Percent Effect,"30.3 µM, […]",72.61%
CCC(C)(C)n1nnnc1C(c1cccs1)N1CCc2ccccc2C1 (configuration not stated),Percent Effect,"30.3 µM, […]",99.92%
CCC(C)(C)n1nnnc1C(c1cccs1)N1CCCCC1 (configuration not stated),Percent Effect,"30.3 µM, […]",13.9%
CCC(CNC(=O)c1ccccn1)N1CCc2ccccc2C1 (configuration not stated),Percent Effect,"30 µM, 30.03 µM",-43.95%
Cc1noc(C)c1C(=O)NCC(C)N1CCc2ccccc21 (configuration not stated),Percent Effect,10 µM,-61.25%
COc1ccc(-c2n[nH]c(C)c2CC(=O)N2CCOCC2)cc1,Percent Effect,"30 µM, 30.03 µM",6.943%
CNC(=O)c1cc2c(nc1NCC1CC1)CCN(S(C)(=O)=O)CC2.O=C(O)C(F)(F)F,Percent Effect,"30 µM, 30.03 µM",-3.721%
Cc1csc(C(=O)N2CC[C@H](Oc3cccnc3C)[C@@H](O)CC2)c1,Percent Effect,"30.3 µM, […]",-24.66%
COc1ccc(CN2CCn3cccc3C2C)cc1F (configuration not stated),Percent Effect,"30 µM, 30.03 µM",11.74%
N#Cc1cccc(CN2C(=O)C3(CCNCC3)Nc3ccccc32)c1,Percent Effect,"30 µM, 30.03 µM",83.34%
C=Cc1ccc(CN2C(=O)C3(CCNCC3)Nc3ccccc32)cc1,Percent Effect,"30 µM, 30.03 µM",-41.13%
N#Cc1cccc(CN2C(=O)c3ccccc3CS2(=O)=O)c1,Percent Effect,"30 µM, 30.03 µM",-36.86%
NC(=O)c1ccc(CN2C(=O)C3(CCNCC3)Nc3ccccc32)cc1,Percent Effect,"30 µM, 30.03 µM",8.328%
CN1CC2(CCN(Cc3cccc(C#N)c3)CC2)CC1=O,Percent Effect,"30 µM, 30.03 µM",-2.169%
CC(C)c1ccc(CN2C(=O)C3(CCNCC3)Nc3ccccc32)cc1,Percent Effect,"30 µM, 30.03 µM",101.9%
O=C(O)C(F)(F)F.O=C(O)C(F)(F)F.c1cc(CN2Cc3nccn3CC(Cn3cncn3)C2)ccn1 (configuration not stated),Percent Effect,"30 µM, 30.03 µM",-13.09%
CNC(=O)CN1CCc2c(CNc3nccs3)n[nH]c2C1.O=C(O)C(F)(F)F,Percent Effect,"30 µM, 30.03 µM",-11.16%
Cc1cc(N(C)CC2COc3ccccc3O2)nc(N)n1 (configuration not stated),Percent Effect,"30.3 µM, […]",-9.48%
CCN1CC(CN(C)c2cc(C)nc(N)n2)Oc2ccccc21 (configuration not stated),Percent Effect,"30.3 µM, […]",98.13%
Cc1cc(N(C)CC2COc3ccccc3O2)nc(C)n1 (configuration not stated),Percent Effect,"30.3 µM, […]",-13.97%
CC(C)CS(=O)(=O)N1C[C@H]2C[C@H](C(=O)Nc3cccnc3)[C@@H](C1)O2,Percent Effect,"30 µM, 30.03 µM",-5.396%
COCCO[C@H]1CCN(c2ccc(C)nn2)[C@H]1Cc1cccnc1.O=C(O)C(F)(F)F.O=C(O)C(F)(F)F,Percent Effect,"30.3 µM, […]",-12.33%
COc1ccccc1CN1C[C@@H]2COC[C@]2(COCc2ccncc2)C1.O=C(O)C(F)(F)F.O=C(O)C(F)(F)F,Percent Effect,"30 µM, 30.03 µM",59.56%
COc1cc(N2C[C@@H]3COC[C@]3(COc3ncccc3F)C2)ncn1.O=C(O)C(F)(F)F.O=C(O)C(F)(F)F,Percent Effect,"30 µM, 30.03 µM",51.8%
COc1cc(N2C[C@@H]3COC[C@]3(COCc3ccccn3)C2)ncn1.O=C(O)C(F)(F)F.O=C(O)C(F)(F)F,Percent Effect,"30 µM, 30.03 µM",-23.44%
COc1ccccc1CN1C[C@@H]2COC[C@]2(COc2cccnc2)C1.O=C(O)C(F)(F)F.O=C(O)C(F)(F)F,Percent Effect,"30 µM, 30.03 µM",-13.45%
Fc1cccc(CN2C[C@@H]3COC[C@]3(COCc3ccncc3)C2)c1.O=C(O)C(F)(F)F.O=C(O)C(F)(F)F,Percent Effect,"30 µM, 30.03 µM",-8.118%
COc1cc(N2C[C@@H]3COC[C@]3(COc3ccccn3)C2)ncn1.O=C(O)C(F)(F)F.O=C(O)C(F)(F)F,Percent Effect,"30.3 µM, […]",-11.8%
N#CC1(C(=O)N2C[C@H]3CC[C@@H]2CN(Cc2cscn2)C3)CCOCC1,Percent Effect,"30 µM, 30.03 µM",-52.3%
Cc1nn(C)c(C)c1C1CCCN1CC(=O)Nc1nccs1 (configuration not stated),Percent Effect,"30.3 µM, […]",-4.403%
CNC(=O)[C@@H]1C[C@H]2CN(Cc3csc(C)n3)C[C@H]2N1C(C)C.O=C(O)C(F)(F)F.O=C(O)C(F)(F)F,Percent Effect,"30.3 µM, […]",4.031%
Cc1nc(C(=O)N2CCN(c3ccc(Cl)c(Cl)c3)CC2)cs1,Percent Effect,"30.3 µM, […]",12.74%
Cc1nccc([C@@H]2C[C@@H]3CCN(S(C)(=O)=O)C[C@H]3O2)n1,Percent Effect,"30 µM, 30.03 µM",53.53%
Cc1nccc([C@H]2C[C@@H]3CCN(S(C)(=O)=O)C[C@H]3O2)n1,Percent Effect,"30.3 µM, […]",-74.86%
Cc1nccc([C@H]2C[C@@H]3CCN(S(=O)(=O)C4CC4)C[C@H]3O2)n1,Percent Effect,"30.3 µM, […]",-36.22%
